The supplement of paper PMC10338343
± gives the standard deviation. Over roughly 3,000 sequences, “pre-steady-state target cleavage rate” has its median near 0.0079; the highest 2% begin near 0.2. For the sample, the highest values were picked, then their nearest neighbours and some sequences at random.

What follows are sequences tested on MILI (PIWIL2) piRISC loaded with piRNA #2 (26 nt) (assay: pre-steady-state target cleavage rate (min^-1); MIWI and MILI are mouse PIWI proteins and EfPiwi is from a freshwater sponge; tags in brackets are library labels; higher = faster piRNA-guided slicing of the target). Settings: guide: piRNA #2 5'p-UUAGGUAACCCAGUAGAUCCAGAGGA; auxiliary factor: 500 nM mouse GTSF1.
Procedure: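 Cleave-'n-Seq: a library of target RNAs (target site embedded in constant flanks, ACAGCATTCCGCGTTAGTGATATCCG... 5' flank; DNA-blocked outside the site) at 0.1 nM was incubated with 1 nM active mouse MILI or MIWI piRISC (synthetic 5'-monophosphorylated piRNA guide) with or without 500 nM mouse GTSF1 at 33 °C for 1 min to 16 h. Uncleaved targets were sequenced and normalised to non-target controls, and the pooled three trials were fitted to a burst-and-steady-state model to give the pre-steady-state cleavage rate (min^-1; k3 is constrained to at most 1e-4). Sequence is the target site only; target names encode pairing extent (gX:gY) and contiguous / 1-mismatch / 2-mismatch / bulge geometry. Fits with R² ≤ 0 are excluded.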

Sequence | pre-steady-state target cleavage rate
CUUAAGGUCUGCAUCUACUGGGUAACCUAA | 0.00707 ± 0.006
CUUAUCCUCUAGGAUCUACUGGGUUACCUAA | 0.049 ± 0.012
CUUAACCUCUCGAUCUACUGGGUAACCUAA | 0.0796 ± 0.017
CUUAACCUCUGGUUCUACUGGGUUACGUAA | 0.12 ± 0.043
CUUAUCCUCUGGAAUCUACUGGGUUACCUAA | 0.156 ± 0.035
CUUAACCUCUGGAUCUCUGGGUUACCUAA | 0.00889 ± 0.0054
CUUAUCGUCUCGAUCUACUGGGUUACCUAA | 0.0585 ± 0.014
CUUAACCUCUGGAUCUACUGGGUUUCGUAA | 0.128 ± 0.044
CUUAACGUCUGGAUCUACUGGGUUACCUUA | 0.0827 ± 0.015
CUUAUCCUCUGGUUCUACUGGGUUACCUAA | 0.469 ± 0.1
CUUAACCUCUGGAUCUACUGGGUUUCCUUA | 0.225 ± 0.066
CUUAAGCUCUGGUUCUACUGGGUUACCUAA | 0.131 ± 0.027
CUUAACCUCUGGAUCUACGGGGUUACCUAA | 0.0813 ± 0.012
CUUAAGCUCUGCAUCUACUGGGUUACGUAA | 0.0499 ± 0.016
CUUAAGGACUCGAUCUACUGGGUUACCUAA | 0.0128 ± 0.0065
CUUAAGCUCUGGAUGUAGUGGGUUACCUAA | 0.061 ± 0.011
CUUAAGCUCUGGAUCUAGUGGGAUACCUAA | 0.00824 ± 0.0045
CUUAAGGUCUGGAUCUACAGGGUUAGCUAA | 0.0446 ± 0.012
CUUAAGGUCUGGAUCUACUGGGUUACCUAU [g2:g23:cont:t1U] | 0.101 ± 0.014
CUUAACCUCUGGUACUACUGGGUUACCUAA | 0.256 ± 0.074
CUUAUCCUCUGGAUCUACUGGGUUACCAAA | 0.13 ± 0.023
CUUAAGGACAGGAUCUACUGGGUUACCUAA | 0.0192 ± 0.013
CUUAAGGACUGCAUCUACAGGGUUACCUAA | 0.0435 ± 0.015
CUUAUCCUCUGGAUCUACUGGGUAACCUAA | 0.0929 ± 0.021
CUUAUCCUCUGGCAUCUACUGGGUUACCUAA | 2.56 ± 1.7

Sequence | pre-steady-state target cleavage rate
CUUAUCCUCUGGAUGUACUGCGUUACCUAA | 0.0106 ± 0.0045
CUUAAGCUGUGGUUCUACUGGGUUACCUAA | 0.0437 ± 0.014
CUUAAGGUCUGGAUCUACUGGGUUUACCUAA | 0.0618 ± 0.011
CUUAAGGUCAGGUUCUACUGGGUUACCUAA | 0.0166 ± 0.0093
CUUAUCCUCUGGUUCAACUGGGUUACCUAA | 0.225 ± 0.063
CUUAACCUCUGGCAUCUACUGGGUUACCUAA | 2.04 ± 1.1
CUUAACCUCUGGCUCUACUGGGUUACCUAA | 0.8 ± 0.2
CUUAAGCACUGGAUCUACUGGGUUACCUAA | 0.113 ± 0.02
CUUAAGCUCUGGUUCUACUGGGUUUCCUAA | 0.219 ± 0.085
CUUAACGUCUGCAUCUACUGGGUUACCUAA | 0.126 ± 0.02
CUUAACCUCUGGAUCUACUGGGUUUACCUAA | 0.0817 ± 0.019
CUUAACCUCUGCAUCUACUGGGUUACCUAA | 0.185 ± 0.036
CUUAAGCUCUGGAUCCACUGGGUUACCUAA | 0.0284 ± 0.0092
CUUAAGCUCUGGAUCUACUGGGUGUACCUAA | 0.0345 ± 0.0091
CUUAUCCUCUGGACUCUACUGGGUUACCUAA | 0.0887 ± 0.019
CUUAACCUCUGGAUCUACUGGGUUUGCUAA | 0.305 ± 0.066
CUUAUCCUCUGGAUCUACAGGGUUACCUAA | 0.119 ± 0.016
CUUAACCUCUGCAUCUACUGGGUUACCUUA | 0.178 ± 0.048
CUUAUCCUCUGGUUCUACUGGGUUUCCUAA | 2.2 ± 1.7
CUUAUCCUCUGGAUCUAUGGGUUACCUAA | 0.0334 ± 0.0086
CUUAUCCUCUGGAUCUACUGGGUUUCCUAA | 0.252 ± 0.072
CUUAUCCUCUGGAUCUACUGGGUUACCUCAA | 0.0973 ± 0.019
CUUAUCCUCUGCAUCUACUGCGUUACCUAA | 0.0198 ± 0.0066
CUUAUCCUCUGGAUCUACUGGGAUAGCUAA | 0.0182 ± 0.0088
CUUAUCCUCUGGUAUCUACUGGGUUACCUAA | 1.05 ± 0.33

Sequence | pre-steady-state target cleavage rate
CUUAACCUCUGGAUCUAGUGGGAUACCUAA | 0.0146 ± 0.0055
CUUAACCUCUGUAUCUACUGGGUUACCUAA | 0.071 ± 0.013
CUUAAGGUCUGGAUCUAGUGGGUUACGUAA | 0.0114 ± 0.004
CUUAAGCACUCGAUCUACUGGGUUACCUAA | 0.417 ± 0.15
CUUAUCCUCUGGAUCUACUGGGUUAGCUAA | 0.129 ± 0.025
CUUAAGGUCUGGCAUCUACUGGGUUACCUAA | 0.211 ± 0.069
CUUAAGGAGUAGGAUCUACUGGGUUACCUAA | 0.00494 ± 0.0041
CUUAACCUCUGGAUUACUGGGUUACCUAA | 0.0792 ± 0.024
CUUAAGCUCUGGAUGUACUGGGUUUCCUAA | 0.0435 ± 0.021
CUUAACCUCUGGAACUUCUGGGUUACCUAA | 0.103 ± 0.028
CUUAUCCUCUGGAUCUACUGGGUUCACCUAA | 0.0872 ± 0.017
CUUAACCUCUCGAUCUACUGGGUUACGUAA | 0.052 ± 0.017
CUUAACCUCUGGAUCUACUGGGUUAGCUAA | 0.112 ± 0.022
CUUAAGGAAUGGAUCUACUGGGUUACCUAA | 0.0666 ± 0.015
CUUAUCCUCUGGCUCUACUGGGUUACCUAA | 1.12 ± 0.3
CUUAAGGAGACCUAGAUGACGGUUACCGAA | < 0.0001
CUUAAGGAGACCUUCUACUGGGGUACCUAA | < 0.0001
CUUAUCCUCUGGAUCUACUGGGUGACCUAA | 0.0696 ± 0.014
CUUAUCCUCUGGAUCUACUGGGUUACCAA | 0.123 ± 0.022
CUUAUCCUCUGCAUCUACUGGGAUACCUAA | 0.0522 ± 0.025
CUUAACCACUGCAUCUACUGGGUUACCUAA | 0.0927 ± 0.018
CUUAAGCUCAGGAUCUACUGGGUUUCCUAA | 0.0265 ± 0.01
CUUAUCCUCUGGAUCUAGUGGGUUUCCUAA | 0.055 ± 0.016
CUUAUCCUCUGGAUCUACUGGGUUUCCAAA | 0.134 ± 0.047
CUUAUCCUGCUGGAUCUACUGGGUUACCUAA | 0.0776 ± 0.018
